Measurements reported in ChEMBL document CHEMBL4513216, “Probing the Open Global Health Chemical Diversity Library for Multistage-Active Starting Points for Next-Generation Antimalarials” (ACS Infect Dis, 2020).
Hit rate of the full screen: of about 65,000 compounds, about 2,100 (3.2%) showed an effect of 50% or more. The median lay at about -52%. Many of the other results were omitted from the sample, so strong results are more common in it than they were.

The compounds below were run on Plasmodium falciparum (assay: Screen against P. falciparum Asexual Blood Stage (ABS), at 5uM). Conditions: tested at 5 uM.
Assay type: functional, Dd2
Compound `CC(C)N1CCCCC1c1cncc(Cl)n1` (stereo not drawn) has an INHIBITION of -50.5%. With `COc1cc(C2SCC(=O)Nc3[nH]ncc32)c(OC)c2c1OCO2` (stereo not drawn) the INHIBITION was -118%. `Cc1nc(CN2CCOCC3(CCN(c4ncccn4)C3)C2)cs1` (stereo not drawn) was tested, and the INHIBITION was -42.9%. `COc1ccc(CC(=O)N2CCN(Cc3ccco3)C[C@H]2C)cc1OC` was tested, and the INHIBITION was -28.9%. For `COCCN1CC[C@@H]2CN(Cc3cccnc3OC)C[C@@H]2C1`, the INHIBITION was -68%. Work on `CN1CCC2(CC1)CN(Cc1ccc(C3CCCCO3)o1)CCCN2C` (stereo not drawn) yielded an INHIBITION of 81.1%. For `COc1ccccc1CCN1CCCC(CN(C)Cc2ccc(C)o2)C1` (stereo not drawn), the INHIBITION was 87.8%. For `Cc1nc(CNCc2c(C(C)C)nn(C)c2N2CCOCC2)cs1`, the INHIBITION was 71.7%. Work on `CCC1CCCCN1Cc1ncc(C(C)(C)C)o1` (stereo not drawn) yielded an INHIBITION of 71.2%. In the case of `CC1=C(CCN2C[C@H](O)[C@@H](N3CCOCC3)C2)C(C)(C)CCC1`, the INHIBITION is reported as 78.3%. In the case of `Cc1nc(C2(NCc3ccc(C#N)cc3F)CCCCC2)no1`, the INHIBITION is reported as -32.3%. `CC1=N[C@@]2(CC[C@@H]3CNC[C@@H]32)C(=O)N1CC(C)C` showed an INHIBITION of -138%. Compound `CCOc1ccc(CNCCCn2ccnc2)cc1Br` has an INHIBITION of 80.1%. `Cc1cnccc1NCCNC1CCN(CC(C)C)CC1` gave an INHIBITION of 80%. For `Fc1cccc(CN2C[C@@H]3CN(Cc4ccccn4)C[C@@H]3C2)c1`, the INHIBITION was 89.4%. Compound `O=C(c1ccncc1)N1C[C@@H]2OCCN(CCN3CCCC3)[C@@H]2C1` has an INHIBITION of -29.2%. With `Cc1ccnc(NCCNC(=O)C2CC3(CCNCC3)CN2C)c1` (stereo not drawn) the INHIBITION was -81.4%. Work on `COc1cc(CNC(C)Cn2cccn2)cc2c1OCCO2` (stereo not drawn) yielded an INHIBITION of -31%. In the case of `CC(=O)N1CCC2(CC1)NC(=O)[C@H]1CN(Cc3cccnc3)C[C@H]12`, the INHIBITION is reported as -6.03%. With `Cc1noc(C)c1CN1CCO[C@H]2CN(C3CCOCC3)C[C@H]21` the INHIBITION was 3.95%. `CN(Cc1cccc(O)c1)CC1CCCN(CCc2ccc(Cl)cc2)C1` (stereo not drawn) showed an INHIBITION of 83.5%. `c1cnc(N2CCOCC3(CN(Cc4cc[nH]n4)CCO3)C2)nc1` (stereo not drawn) was tested, and the INHIBITION was -54.7%. For `COC[C@@H]1CCC[C@]12CN(Cc1cccc(C)n1)CCO2`, the INHIBITION was -26.8%. For `COc1ccccc1CC(=O)N1CCN(Cc2ccco2)C[C@@H]1C`, the INHIBITION was -101%. For `Fc1cnc(N2CC3(CCN(Cc4ccsc4)C3)C2)nc1`, the INHIBITION was 3.41%. With `O=C(Cc1ccccn1)N1CCN2C[C@H](Oc3cncnc3)C[C@H]2C1` the INHIBITION was -1.9%. `Clc1ccccc1CCN1CCN(c2ccc3nncn3n2)CC1` gave an INHIBITION of 74.9%. Compound `Cc1cc(CN2C[C@H]3CCC[C@@]3(COCC3CCOCC3)C2)no1` has an INHIBITION of -91.9%. For `CCCc1nc(C(=O)N[C@H]2COC[C@@H]2N2CCN(C)CC2)cs1`, the INHIBITION was -49.3%. `CCn1cc(CN2CCCN(C(=O)Cc3ccc(C)nc3)CC2)cn1` gave an INHIBITION of -14.8%. Compound `CSc1ccc(C2SCC(=O)Nc3c2c(=O)[nH]n3C2CCOCC2)cc1` (stereo not drawn) has an INHIBITION of -122%. `Cc1ccc(N2CCC3(CN(CCO)CCC3(F)F)C2)nn1` (stereo not drawn) gave an INHIBITION of -59.8%. For `Cc1cc(CNC2(c3ccccc3)CCCCC2)on1`, the INHIBITION was 9.53%. `Cn1cc(N2C[C@@H]3CN(Cc4ccccn4)C[C@@H]3C2=O)cn1` showed an INHIBITION of -120%. For `CCC12CN3CC(CC)(CN(C1)C3c1[nH]c(=O)[nH]c(=O)c1C)C2=O` (stereo not drawn), the INHIBITION was -87.1%. Compound `Cc1cccn2cc(CC(=O)N(CCN(C)C)CC3CCCO3)nc12` (stereo not drawn) has an INHIBITION of -84.6%. `CCCN(CCN(C)C)C(=O)Cc1cn2ccsc2n1` gave an INHIBITION of -76.3%. `CCN1CC(c2ccccc2)CC2(CCN(Cc3ncc[nH]3)CC2)C1` (stereo not drawn) gave an INHIBITION of 88.1%. `Cc1nnsc1CN1C[C@@H]2CC[C@H]1CN(Cc1ccccn1)C2` showed an INHIBITION of -2.06%. With `C[C@@H]1CN(Cc2ccsc2)C[C@]12CCN(Cc1cccnc1)C2=O` the INHIBITION was -45.2%. With `CC(C)=CCN1C[C@@H]2CC[C@H]1CN(S(=O)(=O)c1cccnc1)C2` the INHIBITION was -10.7%. Compound `CCn1ccnc1CN(C)C1CCCN(CCCc2ccccc2)C1` (stereo not drawn) has an INHIBITION of 86.8%. Compound `Cc1cccc(CN2C[C@@H]3CCCO[C@@H]3[C@H](NS(C)(=O)=O)C2)n1` has an INHIBITION of -63.9%. Work on `O=C(CC(F)(F)F)N1C[C@H]2CCN[C@H]2C1` yielded an INHIBITION of -86.8%. In the case of `Cc1ccc(OCc2occc2C(=O)N2CCCCC(N)C2)cc1` (stereo not drawn), the INHIBITION is reported as 77.5%. `COc1ccccc1COCC(O)CN1CC(n2cccn2)C1` (stereo not drawn) showed an INHIBITION of 78.9%. In the case of `Cn1cnc(S(=O)(=O)N2C[C@H]3CN(Cc4ccccn4)C[C@H]3C2)c1`, the INHIBITION is reported as -85.5%. In the case of `COCCNC(=O)[C@@]12CCO[C@@H]1CCN(Cc1ccncc1)C2`, the INHIBITION is reported as -51.1%. Compound `Cc1cccc(-c2ncc(CNC(C)Cc3ncccc3C)cn2)c1` (stereo not drawn) has an INHIBITION of -7.12%. With `Cc1nc(CO[C@H]2CN(Cc3ccccn3)[C@@H]3CCCO[C@H]23)cs1` the INHIBITION was -44.2%. `CC(C)c1n[nH]c(C(=O)Nc2ccccn2)c1Br` showed an INHIBITION of 84.6%. `Cn1cc(C2=CCN(CCCC(=O)Nc3ccc(C#N)cc3)CC2)cn1` showed an INHIBITION of -69.1%. `CCn1c(C)nnc1CN(C)C1CCN(CCOc2ccccc2)C1` (stereo not drawn) gave an INHIBITION of -23.4%. In the case of `O=C(C1CCCCC1)N1CCO[C@@H]2CNC[C@@H]21`, the INHIBITION is reported as -65.1%. In the case of `COCCN1CCc2c(cnc(-c3ccoc3)c2C(=O)O)C1`, the INHIBITION is reported as -47.6%. In the case of `CC(Cc1ccccn1)N(C)Cc1ccc2c(c1)CCO2` (stereo not drawn), the INHIBITION is reported as 8.31%. Compound `CN(C)C(=O)CN1C[C@H]2CC[C@@H](C1)N(Cc1c(Cl)cncc1Cl)C2` has an INHIBITION of -33.6%. `CCN(C)C[C@@H]1CN(Cc2cccc(Cl)c2)C[C@@H]1CO` showed an INHIBITION of 83.6%. `CCc1cc(CN2C[C@@H]3CC[C@H]2CN(C2Cc4ccccc4C2)C3)on1` was tested, and the INHIBITION was 88.2%. `COCCc1ncc(CN2CCCC(C(=O)c3ccccc3)C2)cn1` (stereo not drawn) showed an INHIBITION of -145%. With `CC(C)CN1C(=O)C2(CCCC2)NC1c1cccnc1` (stereo not drawn) the INHIBITION was -8.76%. Work on `COCCn1c(C(=O)NC(C(N)=O)C(C)C)cc2ccccc21` (stereo not drawn) yielded an INHIBITION of -92%. Compound `O=C(N[C@H]1COC[C@@H]1N1CCCC1)c1csc(-c2cccs2)n1` has an INHIBITION of 50.8%. Work on `O=C(NCc1ccccc1)N1C[C@H]2CCN[C@H]2C1` yielded an INHIBITION of -86.8%. `CN(C)CCN1CCC2[C@@H]1CCN2Cc1ccc2c(c1)OCO2` (stereo partly drawn) was tested, and the INHIBITION was 72.5%. Work on `COc1cc(C2c3c(n[nH]c3C)N=C3COC(=O)C32)cc(Br)c1O` (stereo not drawn) yielded an INHIBITION of 91%. With `Cc1cc(CN2CC[C@H]3C(=O)N(c4ccsc4)CCO[C@H]3C2)no1` the INHIBITION was -34.2%. `CC(Cn1ccnc1)NCc1cc(Br)c2c(c1)OCO2` (stereo not drawn) showed an INHIBITION of 6.16%. `O=C1CSC(c2cccnc2)c2c(n(C3CCOCC3)[nH]c2=O)N1` (stereo not drawn) was tested, and the INHIBITION was -140%. `CN(C)C(=O)[C@H]1C[C@@H]2CCN(Cc3ccncc3)C[C@H]2O1` was tested, and the INHIBITION was -59.7%. With `O=C(Cc1cccnc1)N1C[C@@H]2CC[C@H]1CN(Cc1ccc(F)cc1)C2` the INHIBITION was -13.8%. With `O=C(NCC(F)(F)F)C1=NOC2(CCCNC2)C1` (stereo not drawn) the INHIBITION was -61.4%. For `Cc1cc(CN2C[C@@H]3COC[C@]3(CNS(C)(=O)=O)C2)no1`, the INHIBITION was -20.4%. For `Cc1cccc(CN2C(=O)C[C@H]3[C@@H]2CCN3Cc2ccco2)n1`, the INHIBITION was 13.4%. Work on `O=C1[C@@H]2CCN(CC3CC3)C[C@@H]2OCCN1c1cccnc1` yielded an INHIBITION of -73.4%. In the case of `COc1cc(C2SCC(=O)Nc3n[nH]cc32)cc(OC)c1O` (stereo not drawn), the INHIBITION is reported as -36%. Compound `CC[C@@H]1N(C)CCC[C@]12CCC(=O)N2Cc1ccncc1` has an INHIBITION of 3.77%. Compound `COCCN(CC1CC1)c1nc(CCN)nc2sc(C)c(C)c12` has an INHIBITION of 77.5%. `O=C(Cc1ccc(CO)cc1)N1CCN(CC2CC2)[C@@H]2CS(=O)(=O)C[C@@H]21` was tested, and the INHIBITION was -55.1%. In the case of `CCCOc1ccccc1CN[C@@H]1CCC[C@H]1Cc1cc(C)no1`, the INHIBITION is reported as 84.9%. `CC(C)n1ncc2c1NC(=O)CC21C(=O)Nc2c(Cl)ccc(Cl)c21` (stereo not drawn) showed an INHIBITION of 83.5%. For `CCC1=N[C@@]2(CC[C@@H]3CN(CC)C[C@@H]32)C(=O)N1C`, the INHIBITION was -47.6%. In the case of `CC(C)c1cc(N2CCC3(CCN(C)C3)C2)ncn1` (stereo not drawn), the INHIBITION is reported as -27.6%. Compound `Cn1cc(N2C(=O)CC[C@@H]3[C@H]2CCN3Cc2ccncc2)cn1` has an INHIBITION of -123%. Compound `CCOc1cc(CNCCCn2ccnc2)cc(Cl)c1OCC` has an INHIBITION of 77.3%. Work on `CCn1ccnc1CN1CCCN(C(=O)Cc2ccc(F)cc2)CC1` yielded an INHIBITION of -4.98%. In the case of `CC(=O)N1C[C@H]2CNC[C@@]2(C(=O)NCCNc2ccncc2C)C1`, the INHIBITION is reported as -37%. For `COc1ccc(Cl)cc1CNCCCn1ccnc1`, the INHIBITION was 82.3%. Compound `N#Cc1cccc(OC23CCCN(CC2)C3)c1` (stereo not drawn) has an INHIBITION of -31.3%. With `CN1CCC2(COCc3cnc(-c4ccccc4)nc32)C1` (stereo not drawn) the INHIBITION was -45%. `Cc1nc[nH]c1CN(C)CC1CCCN(CCc2ccc(Cl)cc2)C1` (stereo not drawn) was tested, and the INHIBITION was 82.9%. Work on `Cc1cccc(CO[C@@H]2CC[C@H]3[C@H]2OCCN3Cc2ccsc2)n1` yielded an INHIBITION of -46.8%. In the case of `CC(C)N1CCN(C(=O)Cc2csc(-c3ccco3)n2)CC1`, the INHIBITION is reported as -22.2%. Compound `Cc1nnc([C@@H]2CC[C@@H]3[C@@H](CCN3Cc3ccccn3)O2)o1` has an INHIBITION of -18%. `CCS(=O)(=O)NC[C@]12COC[C@H]1CN(Cc1ccccn1)C2` was tested, and the INHIBITION was -30.3%. For `CCCN1CC2(CCN(c3ncc(F)cn3)CC2)CC1C(=O)O` (stereo not drawn), the INHIBITION was -31.5%. `COCCN1CCO[C@H]2CN(C(=O)c3ccncc3F)C[C@H]21` was tested, and the INHIBITION was -230%. Work on `O=C(Cc1ccccn1)N1C[C@H]2CN(Cc3ccccn3)C[C@H]2C1` yielded an INHIBITION of -68.5%.
